Compounds with a hit are over-represented: about 2.2% of the library has one in this group of screens.
dFosB act-1: activators of mouse delta FosB homodimer. P13346. purified delta FosB, TAMRA-CDK5 oligo fluorescence polarization; percent of positive-control signal above neutral wells. activation, % at 25 µM. 0.99% of 340,000 active. AID 493131;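 active = mean activation above about 17%, with every replicate also reaching it, limit read from the data, passing the limit was not always enough; inconclusive = only one of the two conditions met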
Target sequence (P13346 whole entry, looked up): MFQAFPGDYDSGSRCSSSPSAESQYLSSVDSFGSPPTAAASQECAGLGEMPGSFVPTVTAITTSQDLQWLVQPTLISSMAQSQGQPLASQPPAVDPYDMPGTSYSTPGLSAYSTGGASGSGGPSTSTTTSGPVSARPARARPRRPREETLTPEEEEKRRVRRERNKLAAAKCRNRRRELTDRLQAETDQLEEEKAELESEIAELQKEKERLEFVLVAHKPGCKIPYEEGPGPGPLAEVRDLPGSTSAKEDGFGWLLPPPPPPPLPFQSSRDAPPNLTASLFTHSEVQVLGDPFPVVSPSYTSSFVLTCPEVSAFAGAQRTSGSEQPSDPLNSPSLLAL
PolyA inh: yeast polyadenylation inhibition; activity score, % at 12 µM; 0.02% of 300,000 active; S. cerevisiae SKY197-pL101 polyadenylation reporter, beta-gal luminescence; efflux-impaired pdr1/pdr3 knockout yeast; score 100 = 6 SD above DMSO;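 active = lowest replicate activity score at least 50, where 100 means six control SD above control mean; inconclusive = lowest score under 50 but half or more replicates reach 50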;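 also: yeast exposed to compound for 9 h at 30 °C; higher score means more reporter readthrough which indicates perturbed polyadenylation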
NLRP3 yeast inh: inhibitors of NALP3 inflammasome in yeast. Yeast reconstituted NLRP3/ASC/caspase-1, beta-gal luminescence, 24 h. inhibition, % at 10 µM. 0.39% of 330,000 active. AID 2825;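 active = inhibition of 50% or more; inactive = inhibition below 50%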
ZTA DNA inh: ZTA (EBV) inhibition in EBNA-1 counter-screen; ZTA-DNA binding, fluorescence polarization; inhibition, % at 11 µM; 0.15% of 320,000 active; AID 2234; in the data active = inhibition above about 33%
Target sequence (P03206 whole entry, looked up): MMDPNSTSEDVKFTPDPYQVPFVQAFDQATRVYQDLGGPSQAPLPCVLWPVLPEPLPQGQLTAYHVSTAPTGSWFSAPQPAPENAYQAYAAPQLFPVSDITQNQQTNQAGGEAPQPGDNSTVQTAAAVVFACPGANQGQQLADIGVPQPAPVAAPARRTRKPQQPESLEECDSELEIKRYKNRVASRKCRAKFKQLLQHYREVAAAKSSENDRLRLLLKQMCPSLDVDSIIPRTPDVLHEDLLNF
NALP1 yeast inh: blocks the NALP1 inflammasome reconstituted in yeast; 0.61% of 280,000 active; inhibition, % at 10 µM; AID 2071; S. cerevisiae NALP1/ASC/caspase-1 growth, X-gal OD620, 72 h; in the data active = inhibition mostly above about 24%, no sharp cut-off; inactive = mostly below about 32%
EBNA-1 inhibitor: blocks EBNA-1 binding to DNA | inhibition, % at 14.8 µM | 0.34% of 300,000 active | EBNA-1 DNA binding, fluorescence polarization; in the data active = inhibition above about 28%
dFosB act-2: delta FosB (mouse) homodimer activation; shares compounds with dFosB act-1; purified delta FosB, TAMRA-CDK5 oligo fluorescence polarization; normalised: neutral wells 0, positive control 100; activation, % at 24.9 µM; 2,400 tested, under 10 active; AID 588690;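 active = highest replicate activation at or above 34% and every replicate reaching that threshold; inconclusive = meets only one of the two criteria; inactive = meets neither criterion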;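 also: higher polarization means more probe DNA bound by delta FosB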
Of the large screens only hits and unclear results are named; the others gave an inactive call (follow-up assays come after a bar, where shown).

COc1ccc(NC(=O)Cn2nnc(C(=O)NCCc3ccccc3)c2N)cc1	dFosB act-1 29 | dFosB act-2 inactive
O=C1NC2(CCCCO2)CO1 (configuration not stated)	none
CC(C)=CCOc1c2ccoc2c(OCC=C(C)C)c2oc(=O)ccc12	none (no result: PolyA inh, ZTA DNA inh, NALP1 yeast inh, EBNA-1 inhibitor)
CCOc1ccc(S(=O)(=O)NCCSCc2ccco2)cc1	none
COC(=O)c1ccc(NC(=O)c2cccc(NC(=O)c3ccco3)c2)cc1	dFosB act-1 17 | dFosB act-2 inactive
COc1ccc(COc2cc(-c3cccc(OC)c3)nc3ccc(NC(=O)c4cccnc4)cc23)cc1	dFosB act-1 18.6 | dFosB act-2 inactive
COc1ccccc1/C=C1\SC(=O)N(CCC(=O)NNC(=O)c2ccccc2Cl)C1=O	dFosB act-1 20.8 | dFosB act-2 inactive
COc1ccc(/C=N/NC(=O)c2cccc([N+](=O)[O-])c2)cc1O	none
COC(=O)C(C)NC(=O)c1cn(-c2ccccc2OC)c(=O)c2ccccc12 (configuration not stated)	none
COc1cccc(C(=O)Nc2nnc(SCC(=O)NC3CC3)s2)c1	dFosB act-1 53 | dFosB act-2 inactive
S=C(NCc1ccco1)Nc1ccc(Oc2ccc(Cl)cc2)cc1	none
O=[N+]([O-])c1ccc(COc2cccc(CN3CCCCC3)c2)cc1	none (no result: PolyA inh, NLRP3 yeast inh, ZTA DNA inh, NALP1 yeast inh, EBNA-1 inhibitor)
Cc1cc(/C=C2\SC(=S)N(C)C2=O)c(C)n1-c1ccc(O)cc1	none
CCc1ccc(NC(=O)CSc2nc(N)c(NC(=O)c3ccc(F)c(F)c3)c(=O)[nH]2)cc1	dFosB act-1 29.4 | dFosB act-2 inactive
CN(CC(=O)Nc1cccc(F)c1)C(=O)CSc1ccccc1F	none
Cc1cc(OCC(=O)Nc2cc(-c3nn4c(C)nnc4s3)ccc2C)ccc1Cl	dFosB act-1 38 (no result: PolyA inh) | dFosB act-2 inactive
Cc1sc2nc(CN3CCOCC3)nc(N3CCN(S(=O)(=O)c4ccccc4)CC3)c2c1C	none (no result: PolyA inh, NALP1 yeast inh, EBNA-1 inhibitor)
CCCNC(=O)c1ccccc1NC(=O)Cc1ccc(OC)c(S(=O)(=O)N2CCOCC2)c1	none (no result: NALP1 yeast inh)
Cc1nn(C)cc1/C=N/NC(=S)Nc1ccc(Cl)cc1Cl	dFosB act-1 33.6 | dFosB act-2 inactive
CSc1nsc(SCC(=O)NCc2ccccc2)n1	none
O=C(O)CN1C(=O)C(=O)N(Cc2ccc(C(F)(F)F)cc2)C1=O	none (no result: NLRP3 yeast inh)
COc1ccc(/C=C2\SC(=O)N(CCC(=O)Nc3ccc(S(=O)(=O)Nc4nccs4)cc3)C2=O)cc1	dFosB act-1 86 | dFosB act-2 inactive
CCN(CC)CCN(C(=O)c1ccc2c(c1)OCCO2)c1nc2cc(C)cc(C)c2s1	dFosB act-1 29.6 | dFosB act-2 inactive
COc1ccc2nc(NC(=O)C3CCCN(S(=O)(=O)c4cccs4)C3)sc2c1 (configuration not stated)	dFosB act-1 inconclusive
NC(N)=NS(=O)(=O)c1ccc(NC(=S)NC(=O)/C=C/c2ccccc2)cc1	dFosB act-1 22 | dFosB act-2 inactive
N#CC1=C(N)N2C(=C(C#N)C1c1cccc(Br)c1)Nc1ccccc12 (configuration not stated)	dFosB act-1 27 | dFosB act-2 inactive
N#CCCn1cc(/C=N/NC(N)=S)c(-c2ccc(-c3ccccc3)cc2)n1	dFosB act-1 27 | dFosB act-2 inactive
O=C(Nc1nc(-c2nc3ccccc3s2)cs1)c1ccco1	dFosB act-1 78 | dFosB act-2 inactive
COc1cc(/C=N\NC(=O)c2ccc(-c3ccccc3)cc2)ccc1OCC(N)=O	dFosB act-1 66.4 (no result: ZTA DNA inh, EBNA-1 inhibitor) | dFosB act-2 inactive
COC(=O)c1cccc(NC(=O)NC(=O)c2ccc(Cl)cc2)c1	dFosB act-1 41 | dFosB act-2 inactive
Cc1ccccc1OCC(=O)Nc1ccncc1	none
C=CCOc1ccc(/C=N/n2nnnc2N)cc1OC	none (no result: NALP1 yeast inh)
CCOc1cc(/C=N/O)cc(Br)c1OCc1ccc(Cl)cc1	dFosB act-1 32 | dFosB act-2 inactive
O=C(N/N=C/c1ccc2c(c1)OCO2)c1ccc(NC(=O)c2ccccc2Cl)cc1	dFosB act-1 22.6 | dFosB act-2 inactive
Cc1cc(C)c2sc(N(CCN(C)C)C(=O)CCS(=O)(=O)c3ccccc3)nc2c1	dFosB act-1 21.2 | dFosB act-2 inactive
Cc1ccc(-c2nc(SCC(=O)c3c(N)n(C)c(=O)n(C)c3=O)n[nH]2)cc1	dFosB act-1 32.3 | dFosB act-2 inactive
O=C(Cn1c(=O)oc2ccccc21)Nc1ccc(S(=O)(=O)N2CCCCC2)cc1	dFosB act-1 59.8 | dFosB act-2 inactive
COc1ccc(OC)c(-c2cc(C(=O)Nc3ccc(F)cc3F)no2)c1	dFosB act-1 33.3 | dFosB act-2 inactive
O=C1C=C(c2ccccc2)C(=O)N1Nc1ccccc1	none
COCCNC(=O)/C(C#N)=C/c1ccc(C)o1	none
COc1ccccc1NC(=O)CSc1nc2c(sc3ccccc32)c(=O)n1CCN(C)C	none
Cc1ccccc1COc1cccc(/C=N/NC(=O)c2nnn(-c3nonc3N)c2C)c1	dFosB act-1 24 | dFosB act-2 inactive
CC[C@@H](C)[C@@H]1CN([C@@H](C)CN2CCC[C@H]2CN2C(N)=NC[C@@H]2Cc2ccccc2)C(=N)N1CCc1ccc(Cl)c(Cl)c1	dFosB act-1 23 (no result: PolyA inh, ZTA DNA inh, NALP1 yeast inh, EBNA-1 inhibitor) | dFosB act-2 inactive
O=C(N/N=C/c1cccnc1)c1ccc(NC(=O)c2ccc(Cl)cc2)cc1	dFosB act-1 42.5 | dFosB act-2 inactive
O=C(CCC1CCCNC1)c1ccccc1 (configuration not stated)	none (no result: dFosB act-1)
O=C(c1ccc(Cl)c(NC2=NC3CS(=O)(=O)CC3S2)c1)N1CCN(c2ccc(F)cc2)CC1 (configuration not stated)	none
COc1ccc(N2CCc3c(C)nc4c(OC)cc(OC)cc4c32)cc1	dFosB act-1 38 | dFosB act-2 inactive
Cc1ccc(-c2nnn(CC(=O)NC3CCCc4ccccc43)n2)cc1 (configuration not stated)	dFosB act-1 25.1 | dFosB act-2 inactive
COC(=O)c1cccc(NC(=O)/C=C/c2ccc([N+](=O)[O-])cc2)c1	none
COc1ccc(Cn2c(O)c(C=Nc3ccccc3C(=O)O)c3ccccc3c2=O)cc1	none
CC(=O)Nc1ccc(Sc2ncccc2C(=O)Nc2cc(Cl)cc(Cl)c2)cn1	dFosB act-1 81.7 | dFosB act-2 inactive
O=C(Cc1cccc(NC(=O)C2CCCN(C(=O)CCc3ccccc3)C2)c1)Nc1ccc(C(=O)N2CCOCC2)cc1 (configuration not stated)	none (no result: PolyA inh, NLRP3 yeast inh, ZTA DNA inh, NALP1 yeast inh, EBNA-1 inhibitor)
Cc1ccc(OCC(=O)NNC(=O)c2ccco2)c(C)c1	none
CS(=O)(=O)c1ccc(-c2cccc(NC(=O)COc3ccccc3)c2)nn1	none
CC1CC(C)CN(S(=O)(=O)c2ccc3c(c2)oc(=O)n3CC(=O)N(C)Cc2ccccc2)C1 (configuration not stated)	dFosB act-1 47 | dFosB act-2 inactive
Oc1ccccc1Nc1nc(NCc2ccco2)c2ccccc2n1	dFosB act-1 inconclusive
CC(=O)Nc1ccc(NC(=O)C(=O)NCC(c2ccco2)N2CCc3ccccc3C2)cc1 (configuration not stated)	dFosB act-1 22 (no result: NALP1 yeast inh) | dFosB act-2 inactive
